# Measured values: PubChem BioAssay AID624126 (The Scripps Research Institute Molecular Screening Center, 2012)
# Hit rate of the full screen: of about 360,000 compounds, about 1,400 (0.39%) were called active. What follows is part of a selection rich in actives, with near analogues and random picks from the rest. Values without a mark were called inactive.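 The calls were made as follows: active = activation above its plate's cutoff, the mean activation of sample wells plus 3 SD; inactive = the rest.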
# Target: Muscarinic acetylcholine receptor M4 (Homo sapiens) (UniProt P08173)
# Sequence (P08173 whole entry, looked up): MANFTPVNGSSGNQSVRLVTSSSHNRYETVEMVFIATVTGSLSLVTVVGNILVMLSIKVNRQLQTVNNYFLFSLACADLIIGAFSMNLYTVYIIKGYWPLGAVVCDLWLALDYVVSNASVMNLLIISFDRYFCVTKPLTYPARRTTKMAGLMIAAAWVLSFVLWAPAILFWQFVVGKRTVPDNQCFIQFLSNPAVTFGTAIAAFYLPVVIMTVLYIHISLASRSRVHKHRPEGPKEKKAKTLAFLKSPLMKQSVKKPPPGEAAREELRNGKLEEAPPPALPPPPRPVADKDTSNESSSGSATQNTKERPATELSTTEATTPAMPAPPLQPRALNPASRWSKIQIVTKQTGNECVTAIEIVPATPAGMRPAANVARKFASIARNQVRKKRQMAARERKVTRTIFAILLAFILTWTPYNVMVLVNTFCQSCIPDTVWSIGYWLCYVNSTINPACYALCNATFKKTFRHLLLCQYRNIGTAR
# Test: human M4 muscarinic receptor positive allosteric modulators, primary screen, CHO-K1 cells, Fluo-8 calcium fluorescence (AID 624126)
# Settings: CHO-K1 hM4/Gqi5, Fluo-8 calcium fluorescence, ACh EC20; at 3 µM; active compounds read high; 0% = ACh EC20, 100% = maximal ACh
row,SMILES,activation
1,COc1ccc(-c2ccc3c(c2)C2CC3CCN2CCC#N)cc1 (stereo not drawn),-4.51%
2,Cc1ccc(NC(=O)C2CC2)cc1S(=O)(=O)N1CCOCC1,0.09%
3,O=C(CN1CCCC1)Nc1sc2c(c1C(=O)Nc1ccccc1)CCCC2,0.04%
4,CN1CCN(c2cc3c(cc2F)c(=O)c(C(=O)O)cn3CCF)CC1,8.31%
5,Cc1nc(CN2CCN(C(=O)CCc3nnc(Cc4c[nH]c5ccccc45)o3)CC2)cs1,-5.85%
6,Cc1noc(NS(=O)(=O)c2ccc(NC(=O)c3oc4ccc(F)cc4c3C)cc2)c1C,-0.81%
7,CC(C(=O)NCCc1ccc(S(N)(=O)=O)cc1)N1C(=O)CC(C)(C)Sc2ccccc21 (stereo not drawn),-2.13%
8,COc1cc(CC(=O)N2CCC(n3nccc3NC(=O)C3CC3)CC2)cc(OC)c1OC,0.58%
9,CCc1cccc(NC(=O)COC(=O)c2cc(=O)c3ccccc3o2)c1,10.9%
10,COc1ccc(C(C(=O)NCC2CCCO2)N(C(=O)Cn2nnc3ccccc32)c2ccc(NC(C)=O)cc2)cc1OC (stereo not drawn),6.34%
11,Cc1nc(N)sc1-c1ccccc1,16.2% (active)
12,Cc1c(Cl)cccc1NC(=O)CCC(=O)N/N=C/c1ccco1,4.77%
13,COc1cc(CCC(=O)OCC(=O)Nc2cccc(S(N)(=O)=O)c2)cc(OC)c1OC,1.58%
14,CN(C)C(=O)N1CCNCC1,4.12%
15,CCOC(=O)[C@]12CCCC=C1N(Cc1ccc3c(c1)OCO3)C(=O)[C@H](CC(=O)N1CCN(C(=O)c3ccco3)CC1)C2,13.2%
16,O=C(CN1C(=O)S/C(=C\c2ccccc2F)C1=O)NCCCn1ccnc1,17.2% (active)
17,O=C(Nc1ccc(N2C(=O)c3cccc4cccc(c34)C2=O)cc1)c1ccc(N2CCCCC2)c([N+](=O)[O-])c1,4.02%
18,CC(C)NC(=O)N1Cc2cc(C(=O)NCC(F)(F)F)nc(-c3cccc(-c4cc5ccccc5o4)c3)c2[C@@H]1CCO,1.14%
19,Cc1cccc(-n2c(SCC(N)=O)nc3c(c2=O)C2(CCCCC2)Cc2ccccc2-3)c1,-5.47%
20,Nc1nnc(C2CCCC2)s1,-4.96%

row,SMILES,activation
1,COCCn1c(SCC(=O)Nc2ccccc2F)nc2c(c1=O)SCC2,1.76%
2,Cc1cccc(N(C(=O)c2ccc(CN3CCOCC3)o2)C(C(=O)NC2CCCCC2)c2ccc(F)cc2)c1 (stereo not drawn),15.7% (active)
3,COC(=O)c1cc(C(=O)OCC(=O)Nc2cc(C)on2)cc([N+](=O)[O-])c1,19.2%
4,COc1ccc(NC(=O)C(C)SCc2ccccc2)cc1 (stereo not drawn),0.44%
5,Cc1cc(Br)cn2c(Cc3ccsc3)c(-c3ccc(C#N)cc3)nc12,-5.22%
6,COc1ccc(CCNC(=O)CN2C(=O)CCSc3ccccc32)c(OC)c1,0.14%
7,Cc1cc(=O)oc2c(C)c(OCC(=O)NCCN3CCOCC3)ccc12,-1.9%
8,CN(c1ccc2nc3ccccc3c(=O)n2n1)C1CCCCC1,11.4%
9,COc1ccccc1N1CCN(Cc2cc(OC)c3c(c2)OCO3)CC1,-6.02%
10,CC(=O)c1c(OCC(=O)N(C)C2CCCCC2)ccc2c(C)cc(=O)oc12,21.7% (active)
11,CCN1CCN(CC(=O)Nc2sc3c(c2C#N)CCC3)CC1,17.1% (active)
12,COc1ccc(CN2C(=O)C(CC(=O)NC3CCCCC3)CC(C(=O)N3CCOCC3)=C2C)cc1 (stereo not drawn),0.19%
13,O=C(Cn1nc(CNc2ccc(Cl)cc2)[n+]2c1CCCCC2)c1ccc(Cl)cc1,-0.75%
14,COc1ccc2c(-c3ccccc3)cc(SCC(=O)N(C)C3CCS(=O)(=O)C3)nc2c1 (stereo not drawn),-1.12%
15,COCCNc1ncnc2c1ncn2[C@H]1CN(Cc2ccc(OC)cc2)C[C@@H](CO)O1,16.3% (active)
16,Cc1cc(C)cc(N)c1,-1.71%
17,CCc1nnc(NS(=O)(=O)c2ccc(NC(=S)NC(=O)/C=C/c3cccs3)cc2)s1,-0.35%
18,O=C1CSc2ccc(S(=O)(=O)NCc3ccccc3)cc2N1,0.62%
19,O=C(NC1CCCCC1)C1CCCN(S(=O)(=O)c2ccc(Br)s2)C1 (stereo not drawn),-0.65%
20,COc1ccc2c(C)cc3nnnn3c2c1,5%

row,SMILES,activation
1,CC1=NN(C(=O)CCCc2ccccc2)C(O)(C(F)(F)F)C1 (stereo not drawn),9.78%
2,Cc1cc(C)c(OCCN2CC(C)OC(C)C2)c(Br)c1 (stereo not drawn),20.4% (active)
3,COc1ccc(CSc2nnnn2-c2ccc(O)cc2)cc1F,-3.48%
4,Cc1ccc(S(=O)(=O)N(C)C)cc1NC(=O)C(C)OC(=O)c1ccc2ccccc2n1 (stereo not drawn),21.1%
5,COCCNc1nnc(SCC(=O)NNC(=O)c2ccco2)s1,2.78%
6,CCOC(=O)c1sc(/N=C/Nc2nc(C)c(C(=O)OCC)s2)nc1C,39% (active)
7,CCOC(=O)C1=C(c2ccccc2)O/C(=C(/C(=O)OC)C(F)(F)F)S1,-8.8%
8,O=C(O)CCS(=O)(=O)c1ccc(-c2ccccc2)cc1,20.7% (active)
9,CCCC(C)c1nnc(NC(=O)C2CC(=O)N(c3ccc(OCC)cc3)C2)s1 (stereo not drawn),0.96%
10,CCOc1cc(C(C(=O)NCC2CCCO2)N(C(=O)Cn2nnc3ccccc32)c2cccc(OC)c2)ccc1O (stereo not drawn),44.7% (active)
11,CC(=O)c1ccc(S(=O)(=O)NCCC(=O)N2CCN(c3ccccn3)CC2)cc1,2.49%
12,CCCCNC(=O)c1cn(CC)c2cc(N3CCN(C(=O)c4ccco4)CC3)c(F)cc2c1=O,18% (active)
13,O=C(OC12CC3CC(CC(C3)C1)C2)c1ccc(NCc2cc(O)ccc2O)cc1,15.5% (active)
14,OC[C@@H]1CN(Cc2ccc(Cl)cc2)C[C@H](n2cnc3c(NCc4ccncc4)ncnc32)O1,-0.98%
15,Cc1noc(C)c1NC(=O)N(C)C[C@@H]1Oc2cc(Br)ccc2S(=O)(=O)N([C@@H](C)CO)C[C@H]1C,3.07%
16,O=C1c2ccccc2NC(c2ccccn2)N1NS(=O)(=O)c1ccccc1 (stereo not drawn),16.5%
17,COCCn1c(SCC(=O)Nc2ccc(F)cc2F)nc2c(c1=O)SCC2,0.05%
18,CCCc1cc(=O)[nH]c(SCC(=O)N2C(C)CCCC2C)n1 (stereo not drawn),2.48%
